The text below walks through data of PubChem BioAssay (NCI).

About 83,000 compounds went through this panel and 20% of them were active in at least one assay; those are over-represented in the sample as a whole.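 Compound tested at a single concentration for 48 hours in 96-well plates; a percent growth value below 10 was scored as active.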 Unmarked numbers belong to inactive results. Activity calls are given as the source filed them.

Among the test systems are SK-MEL-2 melanoma; EKVX NSCLC; SN12C renal; UO-31 renal; TK-10 renal; ACHN renal; A498 renal; CCRF-CEM leukemia; MOLT-4 leukemia.
Common to all, as to test: NCI-60 one-dose screen, 48 h (100 = growth as untreated, 0 = no growth, -100 = all killed)
What all share (details): 10 µM

As for `Cc1c(Cl)cccc1NC(=O)CN1CCOCC1`, the growth is 93.5% in the assay with SK-MEL-2 melanoma; 102% in the assay on EKVX NSCLC; 99.9% in the assay with SN12C renal; 83.8% with UO-31 renal; 84.4% in the assay on TK-10 renal; 109% in the assay on ACHN renal. Further, the growth was 101% in the assay on A498 renal, 97.2% in the assay with CCRF-CEM leukemia and 82.3% in the assay on MOLT-4 leukemia.
For the molecule `COc1ccc2nc(-c3ccc(Cl)cc3)cc(-c3nnc(SC/C(=N\O)c4ccccc4)n3-c3ccccc3)c2c1`, the growth in the assay on SK-MEL-2 melanoma was 89.9%; in the assay with EKVX NSCLC, 96.2%; in the assay on SN12C renal, 95.8%; with UO-31 renal, 78.2%; with TK-10 renal it was 111%; with ACHN renal, 90.2%. Also, the growth is 96.3% in the assay with A498 renal, 59.3% in the assay on CCRF-CEM leukemia and 47.5% in the assay with MOLT-4 leukemia.
As to `COc1ccc(-c2nnc(SCC(=O)Nc3ccc(C(=O)/C=C/c4ccccc4)cc3)n2-c2ccccc2)cc1OC`, the growth is 100% with SK-MEL-2 melanoma; 120% in the assay with EKVX NSCLC; 84.9% with SN12C renal; 69.2% in the assay with UO-31 renal; 93.1% in the assay with TK-10 renal; 98.9% in the assay on ACHN renal. Further, the growth in the assay on A498 renal was 82.5%; in the assay on CCRF-CEM leukemia, 93.6%; in the assay with MOLT-4 leukemia, 59.7%.
Take `COC1OC(COS(=O)OC)C(O)C(O)C1OS(=O)OC` (stereo unspecified): the growth with SK-MEL-2 melanoma is 112%; in the assay on EKVX NSCLC, 103%; in the assay on SN12C renal, 106%; with UO-31 renal it was 88.8%; with TK-10 renal, 88.6%; with ACHN renal it was 106%. Besides, the figures for the growth in the assay with A498 renal, with CCRF-CEM leukemia and in the assay on MOLT-4 leukemia were 116%, 101% and 92.1%, respectively.
Consider `COc1cc(-c2nn(-c3cccc(NC(=O)CN4CCOCC4)c3)cc2-c2cccnc2)ccc1Cl`, for which the growth is 82.1% in the assay with SK-MEL-2 melanoma; 95.8% with EKVX NSCLC; 85.4% in the assay with SN12C renal; 68.6% in the assay on UO-31 renal; 125% in the assay with TK-10 renal; 87.6% in the assay on ACHN renal. The growth in the assay on A498 renal was 93.3%; with CCRF-CEM leukemia it was 70.9%; with MOLT-4 leukemia, 74.3%.
As to `O=[N+]([O-])c1cc(Cl)cc(Cl)c1O`, the growth with SK-MEL-2 melanoma was 103%; in the assay on EKVX NSCLC, 96%; with SN12C renal, 101%; in the assay with UO-31 renal, 84%; in the assay on TK-10 renal, 95.1%; with ACHN renal, 99.4%. The growth was 106% with A498 renal, 98.7% in the assay with CCRF-CEM leukemia and 106% with MOLT-4 leukemia.
Take `C=CCSC(CC)(CC)C(=O)NC`: the growth with SK-MEL-2 melanoma was 109%; in the assay with EKVX NSCLC, 104%; with SN12C renal, 101%; in the assay with UO-31 renal, 94.4%; in the assay with TK-10 renal, 102%; with ACHN renal it was 107%. Also, the growth is 104% in the assay with A498 renal, 101% with CCRF-CEM leukemia and 93% with MOLT-4 leukemia.
Regarding `CCOC(=O)c1cc(C(=O)c2ccc(OC)c(OC)c2)n2c1ccc1ccc3cccnc3c12`, the growth in the assay with SK-MEL-2 melanoma was 19%; in the assay on EKVX NSCLC it was 78.6%; in the assay on SN12C renal it was 62.1%; in the assay with UO-31 renal it was 44%; in the assay on TK-10 renal it was 70.5%; in the assay with ACHN renal, 47.4%. Besides, the figures for the growth with A498 renal, in the assay with CCRF-CEM leukemia and in the assay on MOLT-4 leukemia were -5.4% (active), 19.9% and 33.8%, respectively.
In the case of `CCOC(=O)C(C)(c1ccccc1)c1ccccc1`, the growth in the assay with SK-MEL-2 melanoma was 114%; in the assay with EKVX NSCLC, 102%; in the assay with SN12C renal, 102%; in the assay with UO-31 renal, 94%; in the assay on TK-10 renal, 102%; in the assay with ACHN renal, 112%. Further, the growth in the assay with A498 renal was 105%; in the assay with CCRF-CEM leukemia it was 103%; in the assay with MOLT-4 leukemia, 109%.
Turning to `O=C(CCl)Nc1ccc(Cc2ccc(NC(=O)CCl)cc2)cc1`, the growth in the assay on SK-MEL-2 melanoma is -20.6% (active); in the assay with EKVX NSCLC it was -3.32% (active); in the assay on SN12C renal, 31.6%; in the assay on UO-31 renal, 54.5%; in the assay with TK-10 renal, 83.6%; with ACHN renal, -20.1% (active). The growth is 111% with A498 renal, 0.0611% (active) in the assay with CCRF-CEM leukemia and -4.84% (active) in the assay with MOLT-4 leukemia.
As for `CCN(CC)CC(=O)N(CC)c1ccc(C)c(Cl)c1`, the growth in the assay on SK-MEL-2 melanoma was 99.5%; in the assay with EKVX NSCLC it was 105%; with SN12C renal, 101%; in the assay with UO-31 renal, 90.7%; in the assay with TK-10 renal, 93.6%; with ACHN renal it was 117%. The values for the growth with A498 renal, in the assay with CCRF-CEM leukemia and in the assay with MOLT-4 leukemia were 86.8%, 93.8% and 65.1%, respectively.
In the case of `CCOS(=O)(=O)c1c(C(C)C)cc(C(C)C)cc1C(C)C`, the growth is 96.9% in the assay on SK-MEL-2 melanoma; 97.8% in the assay with EKVX NSCLC; 98.3% in the assay on SN12C renal; 92.2% in the assay with UO-31 renal; 95.1% with TK-10 renal; 104% in the assay on ACHN renal. The results for the growth with A498 renal, in the assay with CCRF-CEM leukemia and with MOLT-4 leukemia were 117%, 121% and 97.6%, respectively.
As for `CC(CN(C)C)Oc1ccccc1NC1=C(Cl)C(=O)C(Nc2ccccc2OC(C)CN(C)C)=C(Cl)C1=O` (stereo unspecified), the growth in the assay on SK-MEL-2 melanoma is -61.2% (active); in the assay on EKVX NSCLC, -71.7% (active); in the assay on SN12C renal, -96% (active); in the assay on UO-31 renal, -99.9% (active); in the assay on TK-10 renal, -97.8% (active); with ACHN renal, -98.4% (active). For the same molecule, the growth was 26.4% with A498 renal, -1.98% (active) in the assay with CCRF-CEM leukemia and -30.8% (active) in the assay on MOLT-4 leukemia.
For `NC(=O)c1cccc(-n2ccc3cc(NC(=O)Nc4ccc(Cl)c(C(F)(F)F)c4)ccc32)n1`, the growth in the assay on SK-MEL-2 melanoma is 97.2%; in the assay with EKVX NSCLC, 57.7%; in the assay on SN12C renal it was 73.4%; in the assay with UO-31 renal, 77.3%; with TK-10 renal, 83.7%; with ACHN renal it was 71.3%. In addition, the growth with A498 renal is 56.9%; in the assay with CCRF-CEM leukemia it was 62.5%; with MOLT-4 leukemia it was 52%.
